# Compound activity (PubChem BioAssay)
# Only some compounds are listed: those with a hit (about 1.3% of all), similar ones and a draw of the others.
# A1 inh = inhibitors of the anti-apoptotic protein A1, read as caspase activation | MEF A1-2A-BIM cells, Caspase-Glo 3/7 luminescence, 3 h; percent of clofoctol response, vehicle zero | caspase activation, % (no concentration beside the values) | actives 0.066% (n = 330,000);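 active = over half of replicate activation scores above 10%, or exactly half above 10 with the replicate mean above 10; inconclusive = replicate mean below 10 yet half the replicates above 10; inactive = over half of replicates below 10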
# VLA-4 inh = inhibition in a human VLA-4 binding assay; P13612; VLA-4 expressing cells, ligand binding flow cytometry; AID 2557; inhibition, % (about 7 µM as worked out from the volumes in the protocol); actives 0.2% (n = 330,000); in the data active = inhibition above about 50%
# Target sequence (P13612 whole entry, looked up): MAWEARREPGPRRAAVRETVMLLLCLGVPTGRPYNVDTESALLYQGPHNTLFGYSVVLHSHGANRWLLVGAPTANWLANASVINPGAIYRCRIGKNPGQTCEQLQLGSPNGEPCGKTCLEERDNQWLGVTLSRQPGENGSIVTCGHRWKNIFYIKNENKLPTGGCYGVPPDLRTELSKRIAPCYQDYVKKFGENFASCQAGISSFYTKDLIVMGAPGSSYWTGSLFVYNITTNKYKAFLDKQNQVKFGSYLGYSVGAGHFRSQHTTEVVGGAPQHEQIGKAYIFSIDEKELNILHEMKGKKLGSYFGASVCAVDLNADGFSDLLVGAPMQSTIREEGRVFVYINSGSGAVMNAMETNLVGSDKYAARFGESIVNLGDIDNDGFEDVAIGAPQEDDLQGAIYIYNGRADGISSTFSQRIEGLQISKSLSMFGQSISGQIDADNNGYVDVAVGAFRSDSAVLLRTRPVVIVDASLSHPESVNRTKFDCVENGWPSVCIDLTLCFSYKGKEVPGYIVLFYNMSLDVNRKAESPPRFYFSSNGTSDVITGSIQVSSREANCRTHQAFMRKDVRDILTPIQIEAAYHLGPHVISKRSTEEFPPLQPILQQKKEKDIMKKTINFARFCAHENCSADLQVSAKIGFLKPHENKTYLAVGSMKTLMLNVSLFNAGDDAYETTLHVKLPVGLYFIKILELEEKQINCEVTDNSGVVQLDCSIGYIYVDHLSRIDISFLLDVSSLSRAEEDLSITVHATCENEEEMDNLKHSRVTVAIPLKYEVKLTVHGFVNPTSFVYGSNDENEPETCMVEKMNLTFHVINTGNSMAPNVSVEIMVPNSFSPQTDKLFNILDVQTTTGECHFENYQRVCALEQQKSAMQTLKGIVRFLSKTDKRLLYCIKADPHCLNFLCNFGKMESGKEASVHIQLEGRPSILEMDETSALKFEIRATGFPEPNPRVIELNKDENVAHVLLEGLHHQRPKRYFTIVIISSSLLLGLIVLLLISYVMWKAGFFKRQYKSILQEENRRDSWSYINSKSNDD
# NTR1 ag = NTR1 (human) agonism. actives 0.17% (n = 330,000). AID 493036. NTR1-U2OS beta-arrestin-GFP spot imaging, agonist mode. activation, % at 20 µM;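 active = activation at or above 40% of the spot to cytoplasm intensity ratio, with at least 20 cells analyzed; inconclusive = wells under 20 cells, flagged as cytotoxic or low count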;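 also: 0% = DMSO without peptide and 100% = 100 nM NTR1 peptide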
# Beta2AR agonist = human beta-2 adrenergic receptor agonism by FAP. P07550. Am2.2-beta2AR cells, FAP receptor internalization, flow cytometry. response, % (no concentration beside the values). actives 0.43% (n = 340,000). AID 504454;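 active = response above a set limit, near 3 SD of response in nonfluorescent compounds, cut at about 42% in these data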
# GRK2 aptamer HTS = human GRK2 inhibition via aptamer displacement | P25098 | bead flow cytometry, FAM-aptamer displacement from GRK2 | inhibition of aptamer binding, % at 10 µM | actives 0.59% (n = 330,000);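 active = inhibition of aptamer binding above 40%, roughly 3 SD of noise, on plates passing a quality check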;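 also: median bead fluorescence of bound FAM aptamer so fluorescent compounds give negative values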
# GRK2 inh confirm = human GRK2 inhibition confirmation, cherry pick 1 | shares compounds with GRK2 aptamer HTS | bead-bound GRK2, FAM-aptamer displacement, flow cytometry | aptamer displacement, % at 10 µM | actives 4% (n = 2,000) | AID 504451;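 active = aptamer displacement above 40%, near three times the noise of non-fluorescent compounds, on plates passing quality checks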;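 also: negative values mostly reflect intrinsic compound fluorescence rather than true enhancement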
# FAM quench CP1 = quenches fluorescent RNA aptamer, GRK2 hit artifact. fluorescence response (% of DMSO), % at 10 µM. Carboxyfluorescein RNA aptamer on beads, flow cytometry quenching; hits give low values. AID 504580. 2,000 tested, under 10 active. shares compounds with GRK2 aptamer HTS;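 active = compounds that quench the bead-bound fluorescent RNA probe, cutting fluorescence to under half of the solvent control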;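 also: counterscreen run without GRK2 so only probe quenching by compound is measured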
# GRK2 confirm 2 = confirmation of human GRK2 inhibitors binding RNA aptamer site; shares compounds with GRK2 aptamer HTS; bead-bound GRK2, FAM-aptamer displacement, flow cytometry; inhibition of aptamer binding, % at 10 µM; 360 tested, under 10 active;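 active = inhibition of aptamer binding above 40%, about triple the noise seen with nonglowing compounds, on plates passing quality control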;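 also: negative values mostly come from compounds that fluoresce themselves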
# FAM quench CP2 = counter-screen for GRK2 binding hits: quenchers of fluorescent RNA aptamer. 360 tested, under 10 active. AID 588494. carboxyfluorescein RNA aptamer beads, flow cytometry quenching; hits give low values. fluorescence response vs DMSO, % at 10 µM. shares compounds with GRK2 aptamer HTS;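 active = response vs DMSO under 50%, meaning signal dropped by over half, treated as fluorescence quencher; inconclusive = no clear call, values can overlap the other calls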;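 also: labelled aptamer on streptavidin beads without GRK2 as a quench counter-screen; 100% = bead fluorescence of DMSO wells and lower means quenching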
# NTR1 ag conf = confirmation of agonists of human NTR1. shares compounds with NTR1 ag. NTR1-U2OS beta-arrestin-GFP translocation imaging. activation, % at 20 µM. actives 38% (n = 480);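 active = mean activation at 20 µM of at least 40%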;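 also: 0% = DMSO without peptide and 100% = 100 nM NTR1 peptide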
# B2AR ag CP1 = agonists of human beta-2 adrenergic receptor | shares compounds with Beta2AR agonist | Am2.2-beta2AR cells, FAP surface receptor, flow cytometry; hits give low values | percent response (surface receptor), % at 10 µM | actives 25% (n = 1,100);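 active = surface receptor percent response at or below 58%, roughly 3 SD from nonfluorescent compounds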
# FAP fluor counter = counter-screen for beta-2AR agonists: fluorescence in Am2.2 cells | shares compounds with Beta2AR agonist | FAP fluorogen flow cytometry, fluorescence counterscreen; hits give low values | calls only at 10 µM | 1,100 tested, under 10 active;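 active = percent response below a set limit in fluorescence channel 1 and below 50% in channel 8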
# Numbers without * were called inactive; i = inactive; ? = inconclusive; nt = not tested or not shown.
SMILES,A1 inh,VLA-4 inh,NTR1 ag,Beta2AR agonist,GRK2 aptamer HTS,GRK2 inh confirm,FAM quench CP1,others
COc1ccccc1N1CCN(C(=O)CN(C)S(=O)(=O)c2cc(C)ccc2OC)CC1,0.2,0.1,1.8,1.3,0.0,nt,nt,B2AR ag CP1=139.3;FAP fluor counter=i
O=C(COc1ccc(Cl)cc1)Nc1cccc(-c2ccc(N3CCOCC3)nn2)c1,-8.3,25.9,6.5,20.5,0.0,3.5,99.6,
COc1cccc(OC)c1C(=O)OCC(=O)NCC(C)C,0.2,12.1,0.9,8.0,96.0*,-3.1,94.8,
Cc1cc(C)n(-c2nc(NCCCO)c3c4c(sc3n2)CCCC4)n1,-0.9,-9.3,3.8,-3.6,4.0,-3.0,95.8,
CCc1ccc(CN(C)C(=O)c2cc(COc3cncc(Cl)c3)on2)cc1,nt,nt,nt,nt,nt,nt,nt,B2AR ag CP1=106.0;FAP fluor counter=i
CCC(Oc1ccccc1)C(=O)Nc1nnc(S(=O)(=O)Nc2ccccc2)s1 (stereo unspecified),0.6,37.8,-0.1,2.1,49.0*,-2.8,103.6,
COc1ccc(C)cc1S(=O)(=O)N(C)CC(=O)N1CCN(c2ccccc2)CC1,0.6,10.9,-0.6,-5.9,5.0,nt,nt,B2AR ag CP1=103.8;FAP fluor counter=i
Cc1cc(C(=O)N[C@H](c2ccccc2)[C@@]2(C)C[C@@H]2[C@@H](C)C(=O)Nc2ccc3ccccc3c2)n(C)n1,1.5,-4.3,5.8,8.4,0.0,nt,nt,
COC(=O)c1ccccc1N1C(=O)[C@@H]2C(c3ccc(F)cc3)=NO[C@@H]2C1=O,0.6,5.0,0.9,0.9,0.0,nt,nt,GRK2 confirm 2=0.2;FAM quench CP2=101.0
CCOC(=O)c1nn2c(C(F)(F)F)cc(-c3ccc(OC)cc3)nc2c1Br,-0.1,2.4,6.7,5.5,5.0,nt,nt,
CCCNS(=O)(=O)c1ccc(CCC(=O)N2CCOCC2)cc1,-0.2,-5.7,-2.2,-2.2,61.0*,-13.4,96.2,
Cc1c(Cl)cccc1NS(=O)(=O)c1ccc2c(c1)C1C=CCC1C(c1ccc(C(=O)O)cc1)N2 (stereo unspecified),1.5,-87.0,1.0,-2.5,52.0*,3.7,93.3,
CC(C)(C)[C@H]1COC(=O)CC/C=C\C[C@@H](CC(=O)N(CCO)Cc2ccccc2)C(=O)N1,0.3,7.0,-0.6,-1.2,0.0,nt,nt,
O=C(Nc1cccc(-c2nc3ncccc3o2)c1)c1sc2cc(Cl)ccc2c1Cl,-0.4,3.4,0.4,42.4*,75.0*,-0.7,104.8,B2AR ag CP1=12.3*;FAP fluor counter=i
COc1ccc(/C(O)=C2/C(=O)C(=O)N(CCN(C)C)C2c2ccc(OC)c(OC)c2)c(C)c1 (stereo unspecified),-0.2,10.2,1.6,7.0,71.0*,-3.4,114.4,
Cc1cc2c(cc1C)CSC(c1ccccc1O)SC2,-0.6,-1.0,51.1*,4.7,1.0,nt,nt,NTR1 ag conf=6.8
CCCCn1c(N)c(N(CC(C)C)C(=O)c2ccc(Cl)c(S(=O)(=O)N3CCCC3)c2)c(=O)[nH]c1=O,-0.1,7.0,-0.6,3.2,2.0,nt,nt,
CCc1ccc(NC(=O)C2CC=CCC2C(=O)O)cc1 (stereo unspecified),-0.5,3.1,-0.9,7.3,7.0,nt,nt,
O=C(Nc1cccc(-c2ccc(N3CCOCC3)nn2)c1)c1ccc(Cl)cc1,-0.1,3.7,3.2,4.0,2.0,0.9,96.2,
Cc1cccc(NC(=O)c2ccc3nc(N4CCOCC4)sc3c2)c1C,0.4,2.8,3.7,4.4,0.0,nt,nt,
Cn1nccc1C(=O)Nc1ccc2c(c1)OCCO2,-13.5,16.2,0.5,-2.1,100.0*,2.6,94.8,
CCN(CCCNC(=O)Cn1ncc2c(=O)oc3ccccc3c21)c1cccc(C)c1,0.2,-6.2,3.3,9.9,74.0*,1.3,96.3,
COc1cccc(CC2(CO)CCCN(Cc3[nH]c4ccc(C)cc4c3C)C2)c1 (stereo unspecified),0.3,0.8,29.3,5.5,40.0,-9.6,91.7,
CN(C(=O)c1ccc(NC(=O)Cc2cccc(NC(=O)C3CCN(C(=O)C4CCCCC4)CC3)c2)cc1)C1CC1,nt,nt,nt,-3.5,nt,nt,nt,B2AR ag CP1=115.3;FAP fluor counter=i
CC(C)(C)OC(=O)N[C@@H](Cc1ccccc1)c1nnc(S(=O)(=O)Cc2ccccc2)o1,1.9,44.0,8.2,nt,1.0,nt,nt,
SMILES,A1 inh,VLA-4 inh,NTR1 ag,Beta2AR agonist,GRK2 aptamer HTS,GRK2 inh confirm,FAM quench CP1,others
CCC1CCCCN1CCCNC(=O)Cn1ncc2c([nH]c3ccc(C)cc32)c1=O (stereo unspecified),0.6,4.9,0.1,6.1,0.0,nt,nt,
COc1cc2c(cc1OC)C(c1ccc(-c3cc(Cl)ccc3Cl)o1)=NCC2,1.1,-0.1,3.6,15.0,0.0,nt,nt,B2AR ag CP1=120.3;FAP fluor counter=i
O=C(NCCc1ccccc1)C1CCC(CNS(=O)(=O)c2ccc(F)cc2)CC1 (stereo unspecified),0.5,-2.4,1.4,6.3,1.0,nt,nt,
COc1ccc(C2/C(=C(/O)c3cnn(-c4ccccc4)c3C)C(=O)C(=O)N2CCN(C)C)cc1OC (stereo unspecified),nt,nt,nt,-5.9,nt,nt,nt,
CC1CCN(C(C(=O)Nc2ccc3c(c2)OCO3)c2ccccc2)CC1 (stereo unspecified),1.3,3.0,7.2,-0.6,43.0*,-1.4,101.5,B2AR ag CP1=97.5;FAP fluor counter=i
CCCCCCCCCCOC(=O)Cn1c(COc2cccc(C)c2)[n+](C)c2ccccc21,-0.5,1.7,19.2,-0.4,nt,nt,nt,B2AR ag CP1=124.4;FAP fluor counter=i
O=Cc1ccc(Sc2nnc(-c3ccccc3)o2)c([N+](=O)[O-])c1,-0.8,31.4,?,2.4,5.0,nt,nt,NTR1 ag conf=7.6
CCC(NC(=O)c1cc(COc2cncc(Cl)c2)on1)c1ccc(C)cc1 (stereo unspecified),0.1,12.9,2.6,-0.8,0.0,nt,nt,B2AR ag CP1=87.7;FAP fluor counter=i
CSc1nc2sc3c(c2c(=O)n1C)CCC3,-1.1,-0.5,3.3,-1.4,1.0,nt,nt,GRK2 confirm 2=-68.8;FAM quench CP2=98.0
CCN(C[C@H]1N[C@@](CC)(C(=O)OC)[C@H]2C(=O)N(Cc3ccccc3)C(=O)[C@@H]12)C(=O)C1CCCCC1,0.1,14.4,-0.8,7.2,3.0,nt,nt,
COc1ccc(OC)c(NC(=O)COC(=O)c2c3c(nc4ccccc24)CCCC3)c1,-0.4,-65.1,40.7*,18.5,73.0*,2.1,97.4,NTR1 ag conf=29.5
Cc1c(/C=N/NC(=O)c2ccccc2O)c2ccccn2c1C(=O)c1ccc(F)cc1,0.0,-4.8,114.3*,27.2,0.0,nt,nt,NTR1 ag conf=17.3
COc1cc(NC(=O)c2csc(-c3ccncc3)n2)cc(C(=O)Nc2cccc(C(F)(F)F)c2)c1,1.2,0.6,-1.7,60.3*,1.0,-2.1,98.3,B2AR ag CP1=85.6;FAP fluor counter=i
